From ChEMBL document CHEMBL1157539, “Thousands of chemical starting points for antimalarial lead identification” (Nature, 2010)

What follows are compounds tested on Plasmodium falciparum (assay: GSK_TCMDC: Inhibition of Plasmodium falciparum 3D7 in whole red blood cells, using parasite LDH activity as an index of growth. Test compounds present at 2uM).
Type: functional
`CCCC(=O)Nc1ccc(OCCCCN(Cc2ccccc2C(F)(F)F)c2ccc(C(F)(F)F)c(C#N)c2)cc1` gave an Inhibition of 94%.
For `O=C(/C=C/C=C/c1ccc(Cl)c(Cl)c1)NCCCCCN1CCCC2CCCCC21` (stereo not given), the Inhibition was 91%.
`COc1ccccc1N1CCN(CCCCNC(=O)c2ccc(NC(=O)c3cc4ccccc4o3)cc2)CC1` gave an Inhibition of 84%.
With `COc1ccc(-c2cccc(NC(=O)c3cccc(C#N)c3)c2)cc1CN(C)CCO.O=C(O)C(F)(F)F` the Inhibition was 96%.
With `COc1ccc(-c2cc(C(=O)N3CCc4ccccc43)c3ccccc3n2)cc1OC` the Inhibition was 85%.
For `CCCNCc1ccc(-c2ccc(CN(C(=O)c3nn(-c4ccccc4)nc3C)C3CC3)cc2)nc1.O=C(O)C(F)(F)F`, the Inhibition was 100%.
For `CC(=O)Nc1nc(C(=O)Nc2cccc(-c3ccc(-c4nc5cc(F)ccc5[nH]4)cc3)c2)cs1`, the Inhibition was 100%.
`CCc1nc2nc(C)cc(Nc3cc(C)cc(C)c3)n2n1` was tested, and the Inhibition was 96%.
`Cc1ccn2c(N(Cc3ccccc3)C(=O)c3ccc(Cl)c(Cl)c3)c(-c3ccccc3)nc2c1` gave an Inhibition of 95%.
`Cn1cnc2nc(NCCc3ccccc3)nc(NCc3cccc4ccccc34)c21` showed an Inhibition of 95%.
In the case of `Cc1cc(N/N=C/c2ccccc2[N+](=O)[O-])c2cc(F)ccc2n1`, the Inhibition is reported as 100%.
For `Cc1cc(OCCCn2ccnc2)ccc1-c1csc(/N=C(\N)NCc2ccccc2)n1`, the Inhibition was 92%.
`CC(C)Cc1cn(-c2nc(-c3nc4ccccc4[nH]3)cs2)c2cc(Cl)ccc12.Cl` gave an Inhibition of 99%.
Work on `Cc1cc(CNC(c2ccccc2)C2CCC2)cc(C)c1O` (stereo not given) yielded an Inhibition of 94%.
Compound `Cl.O=C1CSc2ccc(CNC3CCN(CCc4c(F)cnc5ccc(F)cc45)CC3)nc2N1` has an Inhibition of 97%.
Compound `O=S(=O)(c1ccccc1)C1CC1` has an Inhibition of 89%.
In the case of `Br.COc1cccc(OC)c1OCCCON1C(=N)N=C(N)NC1(C)C`, the Inhibition is reported as 95%.
`Cc1cc(C)n2nc(C(=O)Nc3cc(C(F)(F)F)ccc3N3CCOCC3)nc2n1` gave an Inhibition of 94%.
`O=C(Nc1ccc([N+](=O)[O-])cc1Br)c1cc2ccccc2nc1Cl` showed an Inhibition of 97%.
Work on `O=C(/C=C/c1ccc(Cl)cc1)NCCCCCN1CCCC(C(=O)Nc2cccc(Cl)c2)C1` (stereo not given) yielded an Inhibition of 96%.
`CC1(C)N=C(N)N=C(N)N1c1ccc2ccccc2c1.Cl` was tested, and the Inhibition was 95%.
`C=CCc1ccccc1OCC(O)CN(C1CCCCC1)C1CCCCC1.Cl` (stereo not given) was tested, and the Inhibition was 93%.
In the case of `Cc1ccc2[nH]c(-c3ccccc3N)cc2c1`, the Inhibition is reported as 97%.
Work on `Br.CC1(C)NC(N)=NC(=N)N1OCCCc1ccc(Cl)cc1Cl` yielded an Inhibition of 95%.
Compound `COc1cccc(CNc2noc(-c3c(-c4ccccc4)noc3C)n2)c1OC` has an Inhibition of 97%.
In the case of `CCOC(=O)C(NC(=O)Cc1ccccc1)C(C)C` (stereo not given), the Inhibition is reported as 96%.
`O=C(O)c1ccc(-c2c[nH]c3ncc(-c4ccc(Cl)cc4)cc23)cc1` gave an Inhibition of 97%.
`COc1ccc2c(c1)nc(CNC(=N)N)n2Cc1ccc(Cl)cc1.Cl` showed an Inhibition of 100%.
`CC(C)(c1ccccc1)c1ccc(O)c(CN2CCOCC2)c1` was tested, and the Inhibition was 99%.
In the case of `Cc1ccccc1C1CCN(c2ccc(NC(=O)c3ccc(Cl)nc3)cc2)CC1.O=C(O)C(F)(F)F`, the Inhibition is reported as 92%.
Compound `CCc1nc(N)nc(N)c1-c1ccc(F)c(F)c1` has an Inhibition of 98%.
`O=C(Nc1ccc(OC2CCN(Cc3ccsc3)C2)c(Cl)c1)c1ccc(F)cc1.O=C(O)C(F)(F)F` (stereo not given) was tested, and the Inhibition was 89%.
Compound `COc1cc2c(cc1C(F)(F)F)N(C(=O)Nc1cc(Br)cc(-c3cccnc3)c1)CC2` has an Inhibition of 96%.
Compound `COCCOc1nc(N)nc2ncc(Cc3cc(OC)ccc3OC)c(C)c12` has an Inhibition of 96%.
Compound `COc1ccc(-c2ccc(NC(=O)c3ccc(F)cc3)cc2)cc1CNC(C)C.O=C(O)C(F)(F)F` has an Inhibition of 97%.
Compound `O=C1C(=Cc2c(O)ccc3ccccc23)SC(=NCc2ccccc2)N1Cc1ccccc1` has an Inhibition of 98%.
Work on `Cl.NC1=NC2(CCCC2)N(c2ccc(Cl)cc2)C(N)=N1` yielded an Inhibition of 97%.
For `CC1CCCN(Cc2cc(Cl)cc(Cl)c2O)C1` (stereo not given), the Inhibition was 89%.
In the case of `COc1ccc(-c2ccc(NC(=O)c3cccc(C#N)c3)cc2)cc1CN(C)C.O=C(O)C(F)(F)F`, the Inhibition is reported as 100%.
Compound `COc1ccc2nccc(NC(=O)C3(O)CCC(NCc4ncc5c(c4Cl)OCCO5)CC3)c2n1.Cl` (stereo not given) has an Inhibition of 83%.
